PubChem BioAssay AID1159580 (chemical genetic matrix, 2015)
In all, about 5,500 compounds went through this assay and about 2,000 (36%) were called active. Inconclusive results (about 18%) are left out. Cut-off read from the data, not from the text of the source: active = normalized growth mostly below about 0.91 (no sharp cut-off); inconclusive = no clear call, values can overlap the other calls; inactive = mostly above about 0.92. Some of the results follow.

Assay: chemical genetic growth profiling, strain panel (AID 1159580);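 note: tested at 20 µM; growth read once vehicle control cultures reached saturation at 30 °C; 1 = growth at the plate median or of vehicle wells; lower values mean less growth of the strain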
Settings: growth OD

Measured: normalized growth

CNC(=O)O/N=C\C(C)(C)SC
inactive: S. cerevisiae deletion strains, locus YJR043C, strain POL32, hits give low values 1.03 | S. cerevisiae deletion strains, locus YJR075W, strain HOC1, hits give low values 1.02 | S. cerevisiae deletion strains, locus YKL009W, strain mrt4, hits give low values 1.02 | S. cerevisiae deletion strains, locus YKL068W, hits give low values 0.998 | S. cerevisiae deletion strains, locus YKL085W, strain MDH1 (second series), hits give low values 0.996 | S. cerevisiae deletion strains, locus YKL085W, strain MDH1, hits give low values 0.996 | S. cerevisiae deletion strains, locus YKL160W, strain elf1, hits give low values 1 | S. cerevisiae deletion strains, locus YKL190W, strain CNB1, hits give low values 0.991 | S. cerevisiae deletion strains, locus YKR001C, strain vps1, hits give low values 1.01 | S. cerevisiae deletion strains, locus YKR026C, strain gcn3, hits give low values 1 | S. cerevisiae deletion strains, locus YKR091W, strain srl3, hits give low values 1 | S. cerevisiae deletion strains, locus YLL001W, strain dnm1, hits give low values 0.988 | S. cerevisiae deletion strains, locus YLL026W, hits give low values 0.997 | S. cerevisiae deletion strains, locus YLL041C, strain sdh2, hits give low values 1 | S. cerevisiae deletion strains, locus YLR027C, strain aat2, hits give low values 1.01 | S. cerevisiae deletion strains, locus YLR039C, strain RIC1, hits give low values 1.02 | S. cerevisiae deletion strains, locus YLR058C, strain SHM2, hits give low values 1.01 | S. cerevisiae deletion strains, locus YLR102C, strain apc9, hits give low values 0.986 | S. cerevisiae deletion strains, locus YLR221C, strain rsa3, hits give low values 1.01 | S. cerevisiae deletion strains, locus YLR258W, strain gsy2, hits give low values 0.996 | S. cerevisiae deletion strains, locus YLR262C, strain YPT6 (second series), hits give low values 1.01 | S. cerevisiae deletion strains, locus YLR262C, strain YPT6, hits give low values 1.06 | S. cerevisiae deletion strains, locus YLR268W, strain sec22, hits give low values 0.991 | S. cerevisiae deletion strains, locus YLR320W, strain mms22, hits give low values 0.999 | S. cerevisiae deletion strains, locus YLR330W, strain CHS5, hits give low values 1.01 | S. cerevisiae deletion strains, locus YLR342W, strain FKS1 (second series), hits give low values 1 | S. cerevisiae deletion strains, locus YLR342W, strain FKS1, hits give low values 1 | S. cerevisiae deletion strains, locus YLR357W, strain rsc2, hits give low values 0.986 | S. cerevisiae deletion strains, locus YLR370C, strain arc18, hits give low values 1.01 | S. cerevisiae deletion strains, locus YLR371W, strain rom2, hits give low values 0.978 | S. cerevisiae deletion strains, locus YLR384C, strain iki3, hits give low values 0.991 | S. cerevisiae deletion strains, locus YLR418C, strain cdc73, hits give low values 1.01 | S. cerevisiae deletion strains, locus YML016C, strain PPZ1, hits give low values 1.01 | S. cerevisiae deletion strains, locus YML032C, strain rad52, hits give low values 0.993 | S. cerevisiae deletion strains, locus YML120C, strain ndi1, hits give low values 1.01 | S. cerevisiae deletion strains, locus YML124C, strain tub3, hits give low values 0.996 | S. cerevisiae deletion strains, locus YMR058W, strain fet3, hits give low values 1.01 | S. cerevisiae deletion strains, locus YMR078C, strain ctf18, hits give low values 0.992 | S. cerevisiae deletion strains, locus YMR125W, strain sto1, hits give low values 0.996 | S. cerevisiae deletion strains, locus YMR129W, hits give low values 1.01 | S. cerevisiae deletion strains, locus YMR205C, strain PFK2, hits give low values 0.975 | S. cerevisiae deletion strains, locus YMR223W, strain ubp8, hits give low values 0.995 | S. cerevisiae deletion strains, locus YMR231W, strain pep5, hits give low values 1 | S. cerevisiae deletion strains, locus YMR263W, strain SAP30, hits give low values 1.01 | S. cerevisiae deletion strains, locus YMR307W, strain GAS1, hits give low values 1.02 | S. cerevisiae deletion strains, locus YNL067W, strain RPL9B, hits give low values 1.01 | S. cerevisiae deletion strains, locus YNL071W, strain lat1, hits give low values 1.01 | S. cerevisiae deletion strains, locus YNL128W, strain TEP1, hits give low values 1.01 | S. cerevisiae deletion strains, locus YNL153C, strain GIM3, hits give low values 1 | S. cerevisiae deletion strains, locus YNL209W, strain ssb2, hits give low values 1.01 | S. cerevisiae deletion strains, locus YNL233W, strain BNI4, hits give low values 1.02 | S. cerevisiae deletion strains, locus YNL248C, strain rpa49, hits give low values 0.992 | S. cerevisiae deletion strains, locus YNL250W, strain rad50, hits give low values 0.989 | S. cerevisiae deletion strains, locus YNL271C, strain bni1, hits give low values 0.992 | S. cerevisiae deletion strains, locus YNL298W, strain CLA4, hits give low values 0.983 | S. cerevisiae deletion strains, locus YNL307C, strain MCK1, hits give low values 0.989 | S. cerevisiae deletion strains, locus YNL322C, strain KRE1 (second series), hits give low values 0.999 | S. cerevisiae deletion strains, locus YNL322C, strain KRE1, hits give low values 1.01 | S. cerevisiae deletion strains, locus YNR049C, strain mso1, hits give low values 1 | S. cerevisiae deletion strains, locus YNR052C, strain pop2, hits give low values 0.987 | S. cerevisiae deletion strains, locus YOL006C, strain TOP1, hits give low values 1.1 | S. cerevisiae deletion strains, locus YOL012C, strain htz1 0.971 | S. cerevisiae deletion strains, locus YOL147C, strain pex11, hits give low values 0.981 | S. cerevisiae deletion strains, locus YOR001W, strain rrp6, hits give low values 1.01 | S. cerevisiae deletion strains, locus YOR061W, strain CKA2, hits give low values 1 | S. cerevisiae deletion strains, locus YOR069W, strain VPS5, hits give low values 0.998 | S. cerevisiae deletion strains, locus YOR070C, strain gyp1, hits give low values 1 | S. cerevisiae deletion strains, locus YOR080W, strain dia2, hits give low values 0.996 | S. cerevisiae deletion strains, locus YOR083W, strain WHI5, hits give low values 0.999 | S. cerevisiae deletion strains, locus YOR106W, strain vam3, hits give low values 0.996 | S. cerevisiae deletion strains, locus YOR136W, strain idh2, hits give low values 1.01 | S. cerevisiae deletion strains, locus YOR144C, strain elg1, hits give low values 0.983 | S. cerevisiae deletion strains, locus YOR184W, strain ser1, hits give low values 1 | S. cerevisiae deletion strains, locus YOR265W, strain rbl2, hits give low values 1.03 | S. cerevisiae deletion strains, locus YOR270C, strain vph1, hits give low values 1 | S. cerevisiae deletion strains, locus YOR290C, strain snf2, hits give low values 0.994 | S. cerevisiae deletion strains, locus YOR316C, strain cot1, hits give low values 0.987 | S. cerevisiae deletion strains, locus YPL051W, strain arl3, hits give low values 1 | S. cerevisiae deletion strains, locus YPL055C, strain LGE1, hits give low values 1.05 | S. cerevisiae deletion strains, locus YPL078C, strain atp4, hits give low values 1 | S. cerevisiae deletion strains, locus YPL106C, strain sse1, hits give low values 0.996 | S. cerevisiae deletion strains, locus YPL240C, strain hsp82, hits give low values 1.01 | S. cerevisiae deletion strains, locus YPL241C, strain CIN2, hits give low values 0.999 | S. cerevisiae deletion strains, locus YPR119W, strain clb2, hits give low values 0.986 | S. cerevisiae deletion strains, locus YPR141C, strain kar3, hits give low values 0.996 | S. cerevisiae deletion strains, locus YPR163C, strain tif3, hits give low values 0.983 | S. cerevisiae deletion strains, locus YPR167C, strain met16, hits give low values 0.99 | S. cerevisiae deletion strains, strain wtn01, hits give low values 0.997 | S. cerevisiae strains, strain wild type, hits give low values 1
